About 2,000 (36%) of roughly 5,500 compounds were called active. Not shown: some 18% with an inconclusive outcome. No stated cut-off is given here; in the data, active means normalized growth mostly below about 0.91 (no sharp cut-off); inconclusive means no clear call, values can overlap the other calls; inactive means mostly above about 0.92. The list shows a part of the results.
Assay: chemical genetic growth profiling, strain panel (AID 1159580);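 further: tested at 20 µM; growth read once vehicle control cultures reached saturation at 30 °C; 1 = growth at the plate median or of vehicle wells; lower values mean less growth of the strain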
Settings: S. cerevisiae deletion strains, growth OD

Measured: normalized growth

CC1=C(/C=C/C(C)=C/C=C/C(C)=C/C=C/C=C(C)/C=C/C=C(C)/C=C/C2=C(C)C(=O)CCC2(C)C)C(C)(C)CCC1=O
inactive: locus YAL021C, strain ccr4, hits give low values 1.02 | locus YAL026C, strain drs2, hits give low values 0.964 | locus YAL030W, strain snc1, hits give low values 0.981 | locus YBL061C, strain skt5, hits give low values 0.981 | locus YBR009C, strain hhf1, hits give low values 0.941 | locus YBR023C, strain chs3, hits give low values 0.987 | locus YBR171W, strain sec66, hits give low values 0.975 | locus YBR231C, strain swc5, hits give low values 0.982 | locus YBR279W, strain paf1, hits give low values 0.989 | locus YCL011C, strain gbp2, hits give low values 0.96 | locus YCL016C, strain dcc1, hits give low values 1 | locus YCL061C, strain MRC1, hits give low values 1.01 | locus YCL069W, strain vba3, hits give low values 0.975 | locus YCR088W, strain abp1, hits give low values 0.994 | locus YDL005C, strain med2, hits give low values 0.981 | locus YDL040C, strain nat1, hits give low values 0.978 | locus YDR001C, strain nth1, hits give low values 0.986 | locus YDR069C, strain doa4, hits give low values 0.996 | locus YDR137W, strain rgp1, hits give low values 1.03 | locus YDR159W, strain sac3, hits give low values 0.961 | locus YDR195W, strain ref2 0.944 | locus YDR297W, strain sur2, hits give low values 0.995 | locus YDR334W, strain swr1, hits give low values 0.982 | locus YDR335W, strain msn5, hits give low values 0.992 | locus YDR392W, strain spt3, hits give low values 0.92 | locus YEL003W, strain gim4, hits give low values 0.979 | locus YEL037C, strain rad23, hits give low values 0.971 | locus YEL061C, strain CIN8 (second series), hits give low values 0.979 | locus YER015W, strain faa2, hits give low values 0.984 | locus YER016W, strain bim1, hits give low values 1.01 | locus YER111C, strain swi4, hits give low values 0.963 | locus YER155C, strain BEM2 (second series), hits give low values 0.973 | locus YFR010W, strain ubp6, hits give low values 0.971 | locus YGL167C, strain pmr1, hits give low values 0.978 | locus YGL173C, strain kem1, hits give low values 0.99 | locus YGL227W, strain vid30, hits give low values 0.971 | locus YGL240W, strain doc1, hits give low values 1.01 | locus YGL253W, strain hxk2, hits give low values 0.963 | locus YHR013C, strain ard1, hits give low values 0.958 | locus YHR027C, strain rpn1, hits give low values 0.997 | locus YHR142W, strain chs7, hits give low values 1.01 | locus YJL092W, strain hpr5, hits give low values 0.999 | locus YJL095W, strain BCK1 (second series), hits give low values 1 | locus YJL115W, strain asf1, hits give low values 0.98 | locus YJL129C, strain trk1, hits give low values 0.989 | locus YJL154C, strain vps35, hits give low values 0.975 | locus YJL164C, strain tpk1, hits give low values 1.02 | locus YJL166W, strain qcr8, hits give low values 1 | locus YJL187C, strain SWE1, hits give low values 0.985 | locus YKL160W, strain elf1, hits give low values 1.07 | locus YKR026C, strain gcn3, hits give low values 0.977 | locus YKR091W, strain srl3, hits give low values 0.985 | locus YLL001W, strain dnm1, hits give low values 0.997 | locus YLL026W, hits give low values 0.987 | locus YLL041C, strain sdh2, hits give low values 0.998 | locus YLR027C, strain aat2, hits give low values 1.01 | locus YLR221C, strain rsa3, hits give low values 1.01 | locus YLR258W, strain gsy2, hits give low values 0.982 | locus YLR262C, strain YPT6 (second series), hits give low values 1.05 | locus YLR320W, strain mms22, hits give low values 0.99 | locus YLR342W, strain FKS1, hits give low values 0.983 | locus YLR357W, strain rsc2, hits give low values 0.966 | locus YLR370C, strain arc18, hits give low values 0.986 | locus YLR384C, strain iki3, hits give low values 0.998 | locus YML120C, strain ndi1, hits give low values 0.996 | locus YMR058W, strain fet3, hits give low values 0.965 | locus YMR125W, strain sto1, hits give low values 0.92 | locus YMR129W, hits give low values 0.975 | locus YMR205C, strain PFK2, hits give low values 0.937 | locus YMR231W, strain pep5, hits give low values 0.987 | locus YNL071W, strain lat1, hits give low values 0.99 | locus YNL209W, strain ssb2, hits give low values 0.991 | locus YNL248C, strain rpa49, hits give low values 1.03 | locus YNL322C, strain KRE1 (second series), hits give low values 0.989 | locus YNR049C, strain mso1, hits give low values 0.965 | locus YOR001W, strain rrp6, hits give low values 1.03 | locus YOR070C, strain gyp1, hits give low values 1.02 | locus YOR080W, strain dia2, hits give low values 0.993 | locus YOR083W, strain WHI5, hits give low values 1.05 | locus YOR106W, strain vam3, hits give low values 0.986 | locus YOR265W, strain rbl2, hits give low values 1.01 | locus YOR270C, strain vph1, hits give low values 0.871 | locus YOR290C, strain snf2, hits give low values 0.934 | locus YPL051W, strain arl3, hits give low values 1.02 | locus YPL078C, strain atp4, hits give low values 0.997 | locus YPL106C, strain sse1, hits give low values 1.01 | locus YPL240C, strain hsp82, hits give low values 1

Source: PubChem BioAssay AID1159580 (chemical genetic matrix, 2015)
